Measured values taken from PubChem BioAssay (EPA / NIEHS).
Results filed as inconclusive are left out. Activity calls are given as the source filed them. The calls were made as follows, unless noted: active = hit-call score of the fitted dose curve at least 0.9, where 1 is the maximum; inactive = score below 0.9.

How the values were obtained:
[1] = read-out: Monokine induced gamma interferon (MIG), CXCL9 (gene 4283); test: BSK_SAg_MIG: BioMAP Diversity Plus: SAg Assay for Monokine induced gamma interferon (MIG) Biomarker Activity (AID 2283092); conditions: primary human HUVEC with PBMC; actives raise or lower the signal
Procedure, shortened: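 HUVEC plus human PBMC co-culture, chemicals dosed and MIG (CXCL9) quantified by ELISA at 24 h. Bidirectional curve fitting against DMSO as negative control and baseline, so both gain and loss of signal count as activity.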

[2] = BSK_SAg_PBMCCytotoxicity: PBMC Cytotoxicity Assessment in the BioMAP Diversity Plus: SAg Assay (AID 2283093); conditions: primary human HUVEC with PBMC;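 also: PBMC viability measured as Alamar Blue reduction fluorescence at 546/580 nm; fitted both ways against DMSO so a hit may be loss or gain of signal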;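 as to AC50: PBMC superantigen activated with SEB plus TSST-1 one hour after compound addition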
Procedure, shortened: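 Compound added to 75,000 PBMC/well for 1 h; SEB and TSST-1 then added at 20 ng/mL final each; 90 h incubation; Alamar Blue 6 h; read 546/580 nm ex/em. Activity fitted bidirectionally relative to DMSO baseline.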

[3] = read-out: Interleukin-8 (IL8), CXCL8 (gene 3576); test: BSK_SAg_IL8: BioMAP Diversity Plus: SAg Assay for Interleukin-8 (IL8) Biomarker Activity (AID 2283094); conditions: primary human HUVEC with PBMC; actives raise or lower the signal
Procedure, shortened: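 Human umbilical vein endothelial cells co-cultured with peripheral blood mononuclear cells; IL-8 measured by ELISA 24 h after chemical dosing. Bidirectional concentration-response fitting used DMSO as negative control and activity baseline.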

[4] = BSK_SAg_Proliferation: Cell Proliferation Assessment in the BioMAP Diversity Plus: SAg Assay (AID 2283095); conditions: primary human HUVEC with PBMC;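 also: relative cell number as total protein by SRB absorbance in sub-confluent culture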
Procedure, shortened: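 Human umbilical vein endothelial cells co-cultured with peripheral blood mononuclear cells; total protein measured by sulforhodamine B staining (0.1% SRB after 10% TCA fixation), absorbance at 560 nm, at 96 h. Bidirectional fit against DMSO baseline.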

[5] = BSK_SAg_SRB: Viability Assessment in the BioMAP Diversity Plus: SAg Assay (AID 2283096); conditions: primary human HUVEC with PBMC;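 also: cells read one day after compound addition; hits may be either gain or loss of signal compared with DMSO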
Procedure, shortened: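 Total protein by sulforhodamine B staining, 24 h after dosing, in HUVEC–PBMC co-culture; DMSO-referenced bidirectional fitting.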

[6] = read-out: E-selectin (Homo sapiens) (UniProt P16581); test: BSK_SAg_Eselectin: BioMAP Diversity Plus: SAg Assay for Eselectin Biomarker Activity (AID 2283091); conditions: primary human HUVEC with PBMC; actives raise or lower the signal
Procedure, shortened: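 Endpoint values derive from bidirectional fitting relative to DMSO, using ELISA-measured E-selectin in a human vascular co-culture (umbilical vein endothelium plus PBMC) sampled 24 h after dosing.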

[7] = molecular target: human CYP2C9, CYP2C9 (gene 1559) (UniProt P11712); test: NVS_ADME_hCYP2C9: NovaScreen (NVS) CYP450-related Enzyme Activity (ADME) Assay for human CYP2C9 (AID 2283108; active = hit-call score of the fitted dose curve at least 0.9, where 1 is the maximum)
Procedure, shortened: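 Fluorescence readout of CYP2C9 activity (SF9-expressed human enzyme) at 0.75 h. The primary screen used 10 uM in duplicate, with concentration-response follow-up for actives; acetonitrile was the negative control.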

[8] = molecular target: Cytochrome P450 2C19 (Homo sapiens) (UniProt P33261); test: NVS_ADME_hCYP2C19: NovaScreen (NVS) CYP450-related Enzyme Activity (ADME) Assay for human CYP2C19 (AID 2283113; active = hit-call score of the fitted dose curve at least 0.9, where 1 is the maximum;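 also: potency for inhibition seen as loss of fluorescent signal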)
Procedure, shortened: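 Biochemical CYP2C19 inhibition screen: insect-cell recombinant protein plus fluorescent substrate, 1 h, fluorescence intensity. Acetonitrile defined baseline activity. Single 10 uM concentration in duplicate, with concentration-response follow-up for actives.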

[9] = molecular target: human CYP19A1, CYP19A1 (gene 1588) (UniProt P11511); test: NVS_ADME_hCYP19A1: NovaScreen (NVS) CYP450-related Enzyme Activity (ADME) Assay for human CYP19A1 (AID 2283098; active = hit-call score of the fitted dose curve at least 0.9, where 1 is the maximum;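 as to AC50: potency for inhibitors seen as loss of fluorescent enzyme signal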)
Procedure, shortened: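 Biochem, cell-free; recombinant enzyme + specific substrate; fluorescence intensity at 0.5 h post-dose; 10 uM duplicate primary, conc. series for actives; acetonitrile = negative control/baseline; positive and negative controls on every plate.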

[10] = molecular target: human CYP1A2, CYP1A2 (gene 1544) (UniProt P05177); test: NVS_ADME_hCYP1A2: NovaScreen (NVS) CYP450-related Enzyme Activity (ADME) Assay for human CYP1A2 (AID 2283102; active = hit-call score of the fitted dose curve at least 0.9, where 1 is the maximum;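 as to AC50: potency for inhibition since loss of fluorescence marks reduced CYP1A2 activity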)
Procedure, shortened: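 Inhibition scored as decrease in fluorescent product versus acetonitrile negative control. Enzyme: insect-cell recombinant human CYP1A2, substrate-specific, cell-free. Reading at 0.5 h; 10 uM duplicate initial screen with positive and negative controls on every plate.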

[11] = molecular target: rat CYP2A2, Cyp2a2 (gene 24895) (UniProt P15149); test: NVS_ADME_rCYP2A2: NovaScreen (NVS) CYP450-related Enzyme Activity (ADME) Assay for rat CYP2A2 (AID 2283116; active = hit-call score of the fitted dose curve at least 0.9, where 1 is the maximum)
Procedure, shortened: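 Cell-free recombinant rat CYP2A2 activity with fluorogenic substrate, fluorescence read 0.2 h after dosing. Chemicals screened at 10 uM in duplicate, hits then run in concentration-response up to 20 uM; signal loss versus acetonitrile baseline.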

[12] = molecular target: rat CYP2A1, Cyp2a1 (gene 24894) (UniProt P11711); test: NVS_ADME_rCYP2A1: NovaScreen (NVS) CYP450-related Enzyme Activity (ADME) Assay for rat CYP2A1 (AID 2283114)
Procedure, shortened: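 Recombinant rat CYP2A1, cell-free, fluorogenic substrate turnover read by fluorescence intensity 0.75 h after dosing. Primary screen at 10 uM in duplicate; actives rerun as concentration-response up to 20 uM; loss of signal versus acetonitrile control.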

[13] = molecular target: Cytochrome P450 3A4 (Homo sapiens) (UniProt P08684); test: NVS_ADME_hCYP3A4: NovaScreen (NVS) CYP450-related Enzyme Activity (ADME) Assay for human CYP3A4 (AID 2283110; active = hit-call score of the fitted dose curve at least 0.9, where 1 is the maximum)
Procedure, shortened: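 Compounds were first screened in duplicate at 10 uM against recombinant CYP3A4 produced in insect cells, then actives were run in concentration series. Enzyme activity was measured by fluorescence after 0.33 hour, with acetonitrile as baseline.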

[14] = molecular target: human CYP2A6, CYP2A6 (gene 1548) (UniProt P11509); test: NVS_ADME_hCYP2A6: NovaScreen (NVS) CYP450-related Enzyme Activity (ADME) Assay for human CYP2A6 (AID 2283099; active = hit-call score of the fitted dose curve at least 0.9, where 1 is the maximum)
Procedure, shortened: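 Loss of fluorescence signal relative to acetonitrile vehicle reported CYP2A6 inhibition in a cell-free system using insect-cell-derived enzyme. Readings were taken at 0.5 h; top concentration in follow-up dose series was 20 uM.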

Measured: AC50

Chain of rat CYP2A1, Cyp2a1 (gene 24894) (P11711 whole entry, looked up): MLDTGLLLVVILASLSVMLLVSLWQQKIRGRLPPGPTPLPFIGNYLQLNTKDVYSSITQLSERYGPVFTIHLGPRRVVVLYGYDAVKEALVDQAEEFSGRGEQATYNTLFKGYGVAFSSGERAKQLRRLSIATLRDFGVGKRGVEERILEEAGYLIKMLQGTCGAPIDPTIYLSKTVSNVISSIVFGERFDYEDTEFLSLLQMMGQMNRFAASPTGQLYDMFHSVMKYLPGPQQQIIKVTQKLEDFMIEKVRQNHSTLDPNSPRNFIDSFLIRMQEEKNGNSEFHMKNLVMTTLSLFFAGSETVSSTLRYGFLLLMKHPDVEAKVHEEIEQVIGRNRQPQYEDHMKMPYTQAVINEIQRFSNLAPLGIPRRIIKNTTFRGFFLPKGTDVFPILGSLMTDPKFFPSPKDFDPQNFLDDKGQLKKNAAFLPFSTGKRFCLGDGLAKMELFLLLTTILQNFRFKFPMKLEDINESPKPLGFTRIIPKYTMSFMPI
Chain of human CYP19A1, CYP19A1 (gene 1588) (P11511 whole entry, looked up): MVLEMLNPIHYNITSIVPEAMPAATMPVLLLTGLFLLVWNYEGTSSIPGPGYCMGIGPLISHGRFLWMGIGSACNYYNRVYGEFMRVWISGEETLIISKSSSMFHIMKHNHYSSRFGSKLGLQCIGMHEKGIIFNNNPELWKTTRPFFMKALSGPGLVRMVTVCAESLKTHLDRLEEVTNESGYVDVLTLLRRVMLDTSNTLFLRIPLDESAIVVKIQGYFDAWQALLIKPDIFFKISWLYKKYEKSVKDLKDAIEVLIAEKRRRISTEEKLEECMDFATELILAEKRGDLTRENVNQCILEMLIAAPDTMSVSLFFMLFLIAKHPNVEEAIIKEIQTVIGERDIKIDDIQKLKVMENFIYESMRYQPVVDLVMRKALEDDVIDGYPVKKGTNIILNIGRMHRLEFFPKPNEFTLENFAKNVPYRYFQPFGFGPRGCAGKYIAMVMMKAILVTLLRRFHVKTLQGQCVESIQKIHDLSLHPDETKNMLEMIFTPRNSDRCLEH
Chain of human CYP1A2, CYP1A2 (gene 1544) (P05177 whole entry, looked up): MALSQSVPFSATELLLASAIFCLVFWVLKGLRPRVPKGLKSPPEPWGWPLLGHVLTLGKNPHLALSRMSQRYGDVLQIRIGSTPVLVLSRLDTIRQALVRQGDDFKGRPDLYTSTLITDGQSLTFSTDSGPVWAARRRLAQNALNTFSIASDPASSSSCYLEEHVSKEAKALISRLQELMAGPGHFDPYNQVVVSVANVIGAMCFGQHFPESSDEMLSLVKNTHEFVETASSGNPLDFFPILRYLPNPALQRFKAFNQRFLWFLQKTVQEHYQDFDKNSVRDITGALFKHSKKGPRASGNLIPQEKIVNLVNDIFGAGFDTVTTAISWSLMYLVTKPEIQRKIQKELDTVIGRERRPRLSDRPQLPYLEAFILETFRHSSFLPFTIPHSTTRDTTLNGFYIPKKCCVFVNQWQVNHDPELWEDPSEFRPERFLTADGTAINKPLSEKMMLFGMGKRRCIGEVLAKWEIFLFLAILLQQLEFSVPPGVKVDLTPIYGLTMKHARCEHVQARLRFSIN
Chain of rat CYP2A2, Cyp2a2 (gene 24895) (P15149 whole entry, looked up): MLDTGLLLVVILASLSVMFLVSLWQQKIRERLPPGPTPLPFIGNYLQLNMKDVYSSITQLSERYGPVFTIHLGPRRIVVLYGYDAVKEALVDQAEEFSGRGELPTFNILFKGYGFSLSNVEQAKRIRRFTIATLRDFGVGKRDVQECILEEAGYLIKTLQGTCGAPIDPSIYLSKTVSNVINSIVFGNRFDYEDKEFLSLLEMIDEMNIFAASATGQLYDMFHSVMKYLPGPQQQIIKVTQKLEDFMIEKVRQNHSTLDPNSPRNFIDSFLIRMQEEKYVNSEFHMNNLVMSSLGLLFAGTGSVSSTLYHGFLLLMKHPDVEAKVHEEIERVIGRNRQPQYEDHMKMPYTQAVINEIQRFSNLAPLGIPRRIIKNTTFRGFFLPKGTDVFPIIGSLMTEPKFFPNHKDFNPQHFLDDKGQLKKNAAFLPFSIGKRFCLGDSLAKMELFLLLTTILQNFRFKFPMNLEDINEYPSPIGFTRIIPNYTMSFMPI
Chain of Cytochrome P450 3A4 (Homo sapiens) (P08684 whole entry, looked up): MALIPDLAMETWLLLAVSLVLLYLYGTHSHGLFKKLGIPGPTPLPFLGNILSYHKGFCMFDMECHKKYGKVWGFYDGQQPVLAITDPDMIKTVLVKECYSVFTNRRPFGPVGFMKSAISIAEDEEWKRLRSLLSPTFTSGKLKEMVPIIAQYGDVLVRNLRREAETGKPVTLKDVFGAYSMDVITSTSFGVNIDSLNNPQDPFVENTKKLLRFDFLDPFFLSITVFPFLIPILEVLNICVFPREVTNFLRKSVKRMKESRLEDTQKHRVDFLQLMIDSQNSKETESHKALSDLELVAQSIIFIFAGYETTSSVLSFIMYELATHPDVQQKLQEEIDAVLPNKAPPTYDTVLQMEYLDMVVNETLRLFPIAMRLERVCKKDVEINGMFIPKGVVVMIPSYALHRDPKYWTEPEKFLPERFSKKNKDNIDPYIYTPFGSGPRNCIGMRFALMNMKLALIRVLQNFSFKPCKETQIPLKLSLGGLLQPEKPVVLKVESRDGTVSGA
Chain of human CYP2C9, CYP2C9 (gene 1559) (P11712 whole entry, looked up): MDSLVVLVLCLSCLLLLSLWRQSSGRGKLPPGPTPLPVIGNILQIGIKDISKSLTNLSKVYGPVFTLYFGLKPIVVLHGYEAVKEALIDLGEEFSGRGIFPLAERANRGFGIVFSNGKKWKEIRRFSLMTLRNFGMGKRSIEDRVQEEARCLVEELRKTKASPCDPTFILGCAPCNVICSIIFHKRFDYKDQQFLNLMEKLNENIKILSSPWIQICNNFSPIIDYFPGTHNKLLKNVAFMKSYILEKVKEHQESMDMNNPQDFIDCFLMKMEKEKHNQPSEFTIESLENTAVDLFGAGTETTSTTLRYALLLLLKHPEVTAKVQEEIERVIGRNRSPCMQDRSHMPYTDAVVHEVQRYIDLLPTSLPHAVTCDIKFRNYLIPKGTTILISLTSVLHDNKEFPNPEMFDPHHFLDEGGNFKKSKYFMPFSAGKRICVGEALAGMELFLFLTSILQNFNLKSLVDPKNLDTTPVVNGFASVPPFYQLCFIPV
Chain of human CYP2A6, CYP2A6 (gene 1548) (P11509 whole entry, looked up): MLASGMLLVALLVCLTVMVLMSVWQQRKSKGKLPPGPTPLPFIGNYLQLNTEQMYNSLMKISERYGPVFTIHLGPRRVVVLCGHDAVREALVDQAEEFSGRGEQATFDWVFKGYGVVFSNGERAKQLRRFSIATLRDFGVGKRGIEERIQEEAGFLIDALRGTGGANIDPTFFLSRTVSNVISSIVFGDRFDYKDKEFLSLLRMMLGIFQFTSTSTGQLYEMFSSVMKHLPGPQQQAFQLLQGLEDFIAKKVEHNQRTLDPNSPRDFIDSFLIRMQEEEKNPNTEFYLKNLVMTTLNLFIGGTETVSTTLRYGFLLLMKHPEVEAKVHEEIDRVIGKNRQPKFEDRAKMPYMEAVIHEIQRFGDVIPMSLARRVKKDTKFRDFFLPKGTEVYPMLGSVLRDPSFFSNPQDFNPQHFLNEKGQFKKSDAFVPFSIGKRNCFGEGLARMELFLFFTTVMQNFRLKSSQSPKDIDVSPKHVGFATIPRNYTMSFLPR
Chain of E-selectin (Homo sapiens) (P16581 whole entry, looked up): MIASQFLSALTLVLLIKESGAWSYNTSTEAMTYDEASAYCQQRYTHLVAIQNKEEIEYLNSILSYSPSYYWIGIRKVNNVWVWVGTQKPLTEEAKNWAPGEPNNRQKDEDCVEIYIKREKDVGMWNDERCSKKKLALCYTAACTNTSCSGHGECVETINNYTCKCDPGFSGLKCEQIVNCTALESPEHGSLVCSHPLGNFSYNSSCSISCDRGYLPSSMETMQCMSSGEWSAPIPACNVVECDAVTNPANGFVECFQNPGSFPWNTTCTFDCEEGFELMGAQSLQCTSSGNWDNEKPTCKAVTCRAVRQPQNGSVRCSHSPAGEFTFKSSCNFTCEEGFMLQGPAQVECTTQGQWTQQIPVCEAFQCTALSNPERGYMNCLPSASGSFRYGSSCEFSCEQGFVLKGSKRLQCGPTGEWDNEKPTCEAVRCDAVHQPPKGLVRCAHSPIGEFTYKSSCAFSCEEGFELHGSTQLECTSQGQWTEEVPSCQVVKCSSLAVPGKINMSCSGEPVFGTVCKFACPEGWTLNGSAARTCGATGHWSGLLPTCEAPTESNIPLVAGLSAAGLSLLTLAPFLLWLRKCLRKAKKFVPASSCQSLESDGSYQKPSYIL

COC(=O)Cc1ccccc1
inactive: [1] | [2] | [3] | [4] | [5]

COP(=S)(OC)Oc1ccc(S(=O)(=O)N(C)C)cc1
inactive: [6] | [1] | [2] | [4] | [5]
active: [7] 0.0779 µM | [8] 0.19 µM

C[C@]12CCC(=O)C[C@@H]1CC[C@@H]1[C@@H]2CC[C@]2(C)[C@@H](O)CC[C@@H]12
active: [5] 25.7 µM
inactive: [1] | [2] | [3] | [4]

CN(C)N=O
inactive: [1] | [2] | [4] | [5]

O=c1[nH]c(=O)[nH]c(=O)[nH]1
inactive: [1] | [2] | [4] | [5]

Oc1cccc2cccnc12
inactive: [1] | [5] | [9]
active: [2] 3.57 µM | [4] 4.71 µM

O=C(Nc1ccc2[nH]ccc2c1)c1cc2cc(F)ccc2n1Cc1cccc(F)c1
active: [1] 12.7 µM | [2] 9.98 µM | [4] 6.62 µM | [5] 14.6 µM
inactive: [10]

O=C(OC1CCCCC1)c1ccccc1C(=O)OC1CCCCC1
active: [1] 29.8 µM | [2] 20.9 µM | [4] 17.3 µM | [5] 20.9 µM

OCc1ccco1
inactive: [1] | [2] | [5] | [9]
active: [4] 26.7 µM

CCOP(=S)(OCC)SCCS(=O)(=O)CC
inactive: [1] | [2] | [4] | [5]

CC(C)C1CCC(Cc2ccc(Cl)cc2)C1(O)Cn1cncn1 (stereo unspecified)
active: [11] 0.106 µM

CCOC(=O)Nc1cccc(OC(=O)Nc2ccccc2)c1
active: [10] 11.4 µM | [12] 6.84 µM

Fc1ccc(C2(Cn3cncn3)OC2c2ccccc2Cl)cc1 (stereo unspecified)
active: [9] 1.86 µM | [10] 5.36 µM | [7] 6.5 µM | [13] 5.96 µM | [8] 1.56 µM | [12] 2.98 µM | [11] 0.353 µM

NC(=O)O
inactive: [1] | [2] | [4] | [5]

O=[N+]([O-])c1ccc(O)c([N+](=O)[O-])c1
inactive: [1] | [2] | [4] | [5] | [14]

O=C1C(Cl)=C(Cl)C(=O)c2ccccc21
active: [9] 7.68 µM

CC12CC1(C)C(=O)N(c1cc(Cl)cc(Cl)c1)C2=O (stereo unspecified)
inactive: [1] | [2] | [3] | [4] | [5] | [13]
active: [12] 0.881 µM | [11] 4.98 µM
